The source made the active and inactive calls.

Assay [1] relates to Plasmodium falciparum Sir2 (PF13_0152, Sir2A). The assay is described as follows: Plasmodium falciparum Sir2A binding compounds – biochemical, small-molecule microarray, 635 nm fluorescence, primary screen (AID 1098).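 Note: score merges spot fluorescence intensity with its signal-to-noise ratio.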 To be noted: fluorescence 635 nm, higher = more signal.
Assay [2] is described as follows: probe aDKK1 binding to arrayed compounds – biochemical, biotinylated probe, 635/667 nm fluorescence, primary screen (AID 1099).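 Note: score merges 667nm spot fluorescence with signal to noise across triplicate slides.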 To be noted: small-molecule microarray, higher = more signal.
Assay [3] can be described thus: probe aCHRDL2 binding to arrayed compounds – biochemical, biotinylated probe, 635/667 nm fluorescence, primary screen (AID 1100). To be noted: small-molecule microarray, higher = more signal.
Assay [4] can be described thus: change in splice reporter luminescence, either direction, cell-based, HEK293, spliceosome inhibition project, primary screen (AID 1101).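 Note: HEK293 cells carrying a splicing-competent luciferase reporter gene; test concentration not given here.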 To be noted: HEK293 splicing luciferase reporter, 24 h, higher = more signal, called active from +8 up or from −8 down. Background: A reporter such as luciferase makes a cellular process visible.
In assay [5] the target is Fibroblast growth factor 10 (Homo sapiens) (UniProt O15520). The assay is described as follows: compounds binding fibroblast growth factor 10 – biochemical, small-molecule microarray, 635 nm fluorescence, primary screen (AID 1102). To be noted: FGF10 binding, fluorescence 635 nm, higher = more signal.
Chain of Fibroblast growth factor 10 (Homo sapiens) (O15520 whole entry, looked up): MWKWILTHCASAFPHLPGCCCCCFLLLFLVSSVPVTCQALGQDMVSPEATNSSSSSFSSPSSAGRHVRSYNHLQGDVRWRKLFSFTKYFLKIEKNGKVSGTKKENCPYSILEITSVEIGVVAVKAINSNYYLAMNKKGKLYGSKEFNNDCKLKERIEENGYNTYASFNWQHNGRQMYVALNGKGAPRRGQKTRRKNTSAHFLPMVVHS
The test system of assay [6] is glycogen synthase kinase-3 (GSK3A per assay name; protocol says GSK3B). The assay is described as follows: compounds binding glycogen synthase kinase-3 – biochemical, small-molecule microarray, 635 nm fluorescence, GSK3A, primary screen (AID 1103). Note: the record names both GSK3A and GSK3B. To be noted: fluorescence 635 nm, higher = more signal.
Assay [7] concerns the target Epidermal growth factor receptor (Homo sapiens) (UniProt P00533). The assay is described as follows: compounds binding epidermal growth factor receptor – biochemical, small-molecule microarray, 635 nm fluorescence, primary screen (AID 1104).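 Note: score merges 667 nm emission intensity with spot signal to noise over triplicate slides.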 The following applies: EGFR binding, higher = more signal.
Assay [8] concerns the target Follistatin-related protein 3 (Homo sapiens) (UniProt O95633). The assay is described as follows: compounds binding follistatin-related protein 3 – biochemical, small-molecule microarray, 635 nm fluorescence, primary screen (AID 1105).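 Note: score merges emission near 667 nm and signal to noise per printed spot across three slides.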 To be noted: FSTL3 binding, higher = more signal.
The target of assay [9] is Dickkopf-related protein 1 (Homo sapiens) (UniProt O94907). The assay is described as follows: small molecules binding DKK1 protein – biochemical, small-molecule microarray, 635 nm fluorescence scan, primary screen (AID 1106).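 Note: score merges emission near 667 nm with signal to noise over three replicate slides.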 The following applies: higher = more signal.
Chain of Dickkopf-related protein 1 (Homo sapiens) (O94907 whole entry, looked up): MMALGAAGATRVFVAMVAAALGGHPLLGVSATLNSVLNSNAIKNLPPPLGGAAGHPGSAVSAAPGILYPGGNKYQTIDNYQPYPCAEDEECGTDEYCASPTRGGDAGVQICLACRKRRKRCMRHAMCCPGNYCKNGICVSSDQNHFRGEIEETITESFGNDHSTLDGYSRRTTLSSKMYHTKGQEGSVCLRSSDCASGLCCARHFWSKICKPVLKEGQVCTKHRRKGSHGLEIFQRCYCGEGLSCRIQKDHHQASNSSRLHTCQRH
For assay [10], the system named is Inhibin beta A chain (activin A). The assay is described as follows: small molecules binding activin A – biochemical, small-molecule microarray, 635 nm fluorescence scan, primary screen (AID 1107).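 Note: mouse activin A protein probed at 4.33 µg/mL on printed slides; score merges bound-protein fluorescence near 667 nm with spot signal-to-noise.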 The following applies: INHBA, higher = more signal.
The subject of assay [11] is Human papillomavirus type 1a protein E7 (residues 44-93). The assay is described as follows: small molecules binding HPV E7 44-93 – biochemical, small-molecule microarray, residues 44-93, 635 nm fluorescence, primary screen (AID 1108).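 Note: E7 fragment applied at 1 µg/mL in TBST for 1 h at 4 C; score combines spot fluorescence with its signal to noise ratio.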 The following applies: fluorescence 635 nm, higher = more signal.
A short description of assay [12]: hepatitis C replication reporter changes, two-sided – Huh7 cells, luciferase reporter, HCV replication inhibitor project, primary screen (AID 1109).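 Note: huh7 hepatoma cells harbouring a luciferase neomycin HCV replicon reporter; luciferase luminescence as measure of HCV replicon replication; test concentration not given here.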 The following applies: Huh7 HCV replicon luciferase reporter, 48 h; higher = more signal.
Assay [13] addresses Left-right determination factor 2 (Homo sapiens) (UniProt O00292). The assay is described as follows: small molecules binding LEFTY2 protein – biochemical, small-molecule microarray, 635 nm fluorescence scan, primary screen (AID 1110). To be noted: higher = more signal.
The target of assay [14] is Calmodulin-1 (Homo sapiens) (UniProt P0DP23). The assay is described as follows: small molecules binding calmodulin-1 with EGTA – biochemical, small-molecule microarray, Cy5-labelled CALM1, profiling panel (AID 1111).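 Note: labelled calmodulin applied in Tris saline Tween buffer holding calcium plus EGTA and DTT.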 The following applies: Cy5-CALM1 binding fluorescence, higher = more signal.
Assay [15] shares this target. The assay is described as follows: small molecules binding Ca-loaded calmodulin-1 – biochemical, small-molecule microarray, Cy5-labelled CALM1, plus calcium, artefact control for SMM control-protein annotation, profiling panel (AID 1112).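 Note: score merges spot fluorescence with signal to noise from triplicate slides.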 The following applies: Cy5-CALM1 binding fluorescence, higher = more signal.
A short description of assay [16]: probe aWnt5a binding to arrayed compounds – biochemical, biotinylated probe, 635/667 nm fluorescence, primary screen (AID 1113).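 Note: score merges 667 nm fluorescence intensity with signal-to-noise per printed feature.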 The following applies: small-molecule microarray, higher = more signal.
Assay [17] can be described thus: probe aShh binding to arrayed compounds – biochemical, biotinylated probe, 635/667 nm fluorescence, primary screen (AID 1114).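 Note: probe is biotin-labelled aShh protein from a stem cell growth factor screen; measures binding of labelled protein to compounds printed on the slide; score merges feature fluorescence at 667 nm with signal-to-noise.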 To be noted: small-molecule microarray, higher = more signal.
Assay [18] is described as follows: probe aNog binding to arrayed compounds – biochemical, biotinylated probe, 635/667 nm fluorescence, primary screen (AID 1115).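 Note: probe is biotinylated aNog protein used at 0.15 µg/mL for 1 h at 4 C; z-score combines 667 nm fluorescence of each spot with its signal to noise.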 The following applies: small-molecule microarray, higher = more signal.
The target of assay [19] is Torsin-1A-interacting protein 1 (Homo sapiens) (UniProt Q5JTV8). The assay is described as follows: compound microarray binding of lysate hLAP1 – cell lysate, small-molecule microarray, COS7 lysate, 635/667 nm fluorescence, primary screen (AID 1116). The following applies: 635 nm fluorescence, higher = more signal.
Chain of Torsin-1A-interacting protein 1 (Homo sapiens) (Q5JTV8 whole entry, looked up): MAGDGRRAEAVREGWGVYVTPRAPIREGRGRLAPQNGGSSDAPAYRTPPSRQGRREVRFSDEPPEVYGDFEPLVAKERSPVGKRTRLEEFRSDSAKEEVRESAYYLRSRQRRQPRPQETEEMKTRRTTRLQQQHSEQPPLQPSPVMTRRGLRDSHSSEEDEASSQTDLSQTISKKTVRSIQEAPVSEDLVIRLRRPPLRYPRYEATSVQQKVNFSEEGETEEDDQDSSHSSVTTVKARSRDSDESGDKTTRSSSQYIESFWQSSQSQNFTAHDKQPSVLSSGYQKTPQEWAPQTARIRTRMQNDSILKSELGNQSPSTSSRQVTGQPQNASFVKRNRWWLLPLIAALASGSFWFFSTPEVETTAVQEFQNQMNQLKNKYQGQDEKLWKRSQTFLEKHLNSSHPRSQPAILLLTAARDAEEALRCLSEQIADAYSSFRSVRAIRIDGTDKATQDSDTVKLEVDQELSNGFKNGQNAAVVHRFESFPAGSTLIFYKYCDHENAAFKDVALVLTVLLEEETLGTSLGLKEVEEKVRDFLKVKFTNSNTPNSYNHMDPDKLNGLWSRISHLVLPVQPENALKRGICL
Assay [20] has as its target Alpha-bungarotoxin (Bungarus multicinctus) (UniProt P60615). The assay is described as follows: compounds binding labelled alpha-BTX control protein – biochemical, small-molecule microarray, Alexa647 label, 635/667 nm fluorescence, artefact control for SMM control protein annotation, profiling panel (AID 1117). The following applies: alpha-BTX-A647 binding fluorescence, higher = more signal.

Chain of Left-right determination factor 2 (Homo sapiens) (O00292 whole entry, looked up): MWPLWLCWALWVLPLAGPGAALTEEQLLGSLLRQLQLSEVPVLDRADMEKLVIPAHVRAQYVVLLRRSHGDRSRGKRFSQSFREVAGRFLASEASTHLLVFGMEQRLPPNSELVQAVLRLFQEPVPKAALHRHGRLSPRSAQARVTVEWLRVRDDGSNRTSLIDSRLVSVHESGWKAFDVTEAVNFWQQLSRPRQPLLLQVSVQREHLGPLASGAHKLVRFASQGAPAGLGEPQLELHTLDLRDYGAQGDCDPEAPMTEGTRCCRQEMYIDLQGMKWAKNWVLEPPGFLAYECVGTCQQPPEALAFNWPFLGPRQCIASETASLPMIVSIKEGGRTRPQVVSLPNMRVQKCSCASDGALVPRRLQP
Chain of Alpha-bungarotoxin (Bungarus multicinctus) (P60615 whole entry, looked up): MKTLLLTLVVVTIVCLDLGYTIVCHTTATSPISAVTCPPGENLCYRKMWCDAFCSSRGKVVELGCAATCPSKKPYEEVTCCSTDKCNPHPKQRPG
Chain of Follistatin-related protein 3 (Homo sapiens) (O95633 whole entry, looked up): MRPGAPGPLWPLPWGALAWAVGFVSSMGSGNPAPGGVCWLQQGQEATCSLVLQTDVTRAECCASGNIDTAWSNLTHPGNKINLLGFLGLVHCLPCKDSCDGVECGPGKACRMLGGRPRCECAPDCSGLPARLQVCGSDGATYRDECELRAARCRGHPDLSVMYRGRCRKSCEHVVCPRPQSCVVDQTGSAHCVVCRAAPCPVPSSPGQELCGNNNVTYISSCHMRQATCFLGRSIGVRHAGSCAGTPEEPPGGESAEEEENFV
Chain of Epidermal growth factor receptor (Homo sapiens) (P00533 whole entry, looked up): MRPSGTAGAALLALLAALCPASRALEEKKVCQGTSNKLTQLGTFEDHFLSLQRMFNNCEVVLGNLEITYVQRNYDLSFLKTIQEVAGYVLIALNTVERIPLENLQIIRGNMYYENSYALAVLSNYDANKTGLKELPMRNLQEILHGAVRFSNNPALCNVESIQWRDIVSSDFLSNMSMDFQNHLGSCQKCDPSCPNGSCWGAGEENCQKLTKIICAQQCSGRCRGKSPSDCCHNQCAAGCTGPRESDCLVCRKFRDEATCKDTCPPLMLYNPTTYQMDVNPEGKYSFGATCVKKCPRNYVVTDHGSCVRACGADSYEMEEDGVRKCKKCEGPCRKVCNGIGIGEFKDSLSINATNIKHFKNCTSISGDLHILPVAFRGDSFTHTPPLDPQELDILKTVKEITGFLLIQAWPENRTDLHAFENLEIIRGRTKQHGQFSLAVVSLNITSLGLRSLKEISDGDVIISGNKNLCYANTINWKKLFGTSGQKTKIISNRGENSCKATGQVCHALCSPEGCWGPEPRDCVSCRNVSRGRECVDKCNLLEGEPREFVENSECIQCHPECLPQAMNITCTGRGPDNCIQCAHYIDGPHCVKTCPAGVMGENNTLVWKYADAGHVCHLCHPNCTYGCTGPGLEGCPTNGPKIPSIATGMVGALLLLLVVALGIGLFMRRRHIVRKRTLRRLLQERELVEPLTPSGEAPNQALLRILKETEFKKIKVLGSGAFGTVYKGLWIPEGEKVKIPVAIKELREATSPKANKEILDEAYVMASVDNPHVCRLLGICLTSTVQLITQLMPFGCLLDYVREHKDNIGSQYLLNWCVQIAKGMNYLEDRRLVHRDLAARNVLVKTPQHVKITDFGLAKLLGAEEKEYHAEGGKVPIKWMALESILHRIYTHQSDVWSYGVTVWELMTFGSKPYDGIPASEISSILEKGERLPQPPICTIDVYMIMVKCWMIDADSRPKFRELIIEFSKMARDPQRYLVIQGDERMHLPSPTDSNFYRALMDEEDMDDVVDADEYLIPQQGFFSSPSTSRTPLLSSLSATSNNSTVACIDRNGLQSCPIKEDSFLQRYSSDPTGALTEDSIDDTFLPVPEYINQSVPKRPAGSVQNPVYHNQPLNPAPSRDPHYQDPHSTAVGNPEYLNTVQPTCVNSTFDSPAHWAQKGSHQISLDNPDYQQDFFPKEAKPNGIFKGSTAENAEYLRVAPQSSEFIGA

Regarding `CCOC(=O)C[C@H]1[C@H](OC(=O)c2ccc(C(=O)c3ccccc3)cc2)[C@@H](NC(=O)c2ccccc2)c2cc(OCCCO)ccc2N1C(=O)c1ccc2ccccc2n1`, the composite z-score is 0.295 in assay [1]; -0.349 in [2]; -0.267 in assay [3]; -0.286 in [5]; 1.05 in [6]; 0.267 in assay [7]. In addition, the composite z-score in assay [8] is 0.399; in assay [9], -0.186; in [10], -0.136; in [11], 1.31; in [13] it was 0.495; in assay [14], 1.61. Also, the composite z-score is 0.506 in [15]; -0.0614 in [16]; -0.138 in [17]; -0.308 in assay [18]; 0.239 in assay [19]; 0.635 in [20]. In addition, the z-score in [4] was 0.487 (inactive); in [12] it was -1.16.
As to `CC(C)C[C@@H]1NC(=O)[C@@H]2C[C@H](C(=O)O)[C@H](c3cccc(OCCO)c3)N2C1=O`, the composite z-score in assay [1] is 0.881; in [2], -0.212; in assay [3], 0.598; in assay [5], -0.246; in assay [6], 0.12; in [7], -0.242. The composite z-score in assay [8] is 0.152; in assay [9], -0.176; in [10], -0.513; in assay [11], -0.366; in assay [13], -0.312; in assay [14], 0.26. Besides, the composite z-score in assay [15] was 0.758; in [16], -0.147; in assay [17], -0.199; in [18], -0.066; in [19], 0.517; in assay [20], -0.937. Besides, the results for the z-score in [4] and in assay [12] were -0.358 (inactive) and 0.148, respectively.
`COc1cccc(-c2cccc(=O)o2)c1`: the composite z-score in assay [1] is 1.37; in assay [2], 0.956; in [3], 0.513; in [5] it was 0.423; in [6], -0.21; in assay [7] it was 0.482. The composite z-score in assay [8] is 0.148; in [9], 0.143; in assay [10], 1.15; in assay [11], -1.17; in assay [13] it was 0.361; in assay [14], -0.753. Moreover, the composite z-score is -0.454 in assay [15]; 0.153 in assay [16]; 0.475 in [17]; 0.192 in assay [18]; 0.628 in assay [19]; 0.141 in assay [20]. The z-score is 0.742 (inactive) in assay [4] and 0.473 in assay [12].
Turning to `O=C1C2C=CC(C(O)c3cc(C(F)(F)F)cc(C(F)(F)F)c3)N(n3cnnc3)C2C(=O)N1Cc1ccccc1` (stereo not given), the composite z-score in assay [1] was 0.716; in assay [2] it was -0.0958; in assay [3] it was 0.531; in assay [5] it was -0.409; in assay [6], -0.261; in [7] it was -0.165. The composite z-score was -0.103 in assay [8]; -1.17 in assay [9]; -0.301 in assay [10]; 1.11 in assay [11]; -0.63 in assay [13]; 0.538 in [14]. Moreover, the composite z-score was -0.374 in [15]; -0.0161 in assay [16]; 0.14 in assay [17]; 0.705 in assay [18]; -0.133 in assay [19]; -0.0735 in assay [20]. Further, the z-score in [4] was -0.27 (inactive); in assay [12], -0.418.
For the molecule `COCCOC(=O)N1C(=O)[C@@]2(c3ccccc31)[C@H](c1ccccc1OCCO)N1[C@H](c3ccccc3)[C@H](c3ccccc3)OC(=O)[C@H]1[C@@H]2C(=O)N1CCN(c2ncccn2)CC1`, the composite z-score in assay [1] is 1.21; in [2], 0.386; in [3] it was 0.72; in assay [5], 0.357; in [6], 0.852; in [7] it was 0.792. In addition, the composite z-score in assay [8] is 0.555; in assay [9] it was 0.471; in assay [10], -0.0468; in assay [11], 0.771; in assay [13], 0.567; in assay [14], 1.69. Further, the composite z-score in assay [15] was 0.614; in assay [16] it was -0.096; in assay [17], 0.199; in assay [18], 0.441; in assay [19] it was 1.24; in assay [20], 1.46. Moreover, the z-score was -0.869 (inactive) in [4] and -2.73 in [12].
On to `CCCC=C(CCC)[C@@H](NC(=O)c1cccs1)c1ccc(C(F)(F)F)cc1`, for which the composite z-score was determined as 0.119 in assay [1]; 0.607 in assay [2]; 0.406 in assay [3]; 0.36 in [5]; 1.25 in assay [6]; 0.569 in [7]. The composite z-score was 0.857 in assay [8]; -0.568 in assay [9]; 0.454 in [10]; 1.17 in assay [11]; 1.16 in assay [13]; 1.48 in [14]. Also, the composite z-score in assay [15] was 0.522; in [16] it was 0.0546; in [17], 0.336; in [18], 1.15; in assay [19], 1.27; in assay [20] it was 0.734. Moreover, the results for the z-score in assay [4] and in assay [12] were -2.16 (inactive) and -0.668, respectively.

Source of the values: PubChem BioAssay.
